Results filed as inconclusive are left out. The source made the active and inactive calls. How the source made its calls: active means hit-call score of the fitted dose curve at least 0.9, where 1 is the maximum; inconclusive means response in the unintended direction; inactive means score below 0.9.

Chain of human Retinoid X Receptor beta (RXRb), RXRB (gene 6257) (P28702 whole entry, looked up): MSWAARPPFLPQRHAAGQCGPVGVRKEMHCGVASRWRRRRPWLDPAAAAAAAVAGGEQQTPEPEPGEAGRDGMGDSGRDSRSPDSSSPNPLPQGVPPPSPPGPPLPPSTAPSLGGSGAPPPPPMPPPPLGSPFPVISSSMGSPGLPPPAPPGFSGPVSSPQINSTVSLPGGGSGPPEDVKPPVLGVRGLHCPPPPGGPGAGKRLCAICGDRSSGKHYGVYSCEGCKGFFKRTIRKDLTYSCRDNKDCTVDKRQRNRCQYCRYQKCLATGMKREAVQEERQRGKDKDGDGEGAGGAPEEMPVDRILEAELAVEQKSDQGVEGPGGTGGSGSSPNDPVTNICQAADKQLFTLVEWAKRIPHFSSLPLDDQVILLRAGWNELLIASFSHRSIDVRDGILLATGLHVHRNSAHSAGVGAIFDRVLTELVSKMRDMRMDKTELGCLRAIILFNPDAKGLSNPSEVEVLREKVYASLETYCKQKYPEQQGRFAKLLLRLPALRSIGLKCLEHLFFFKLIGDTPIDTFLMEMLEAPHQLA

The target of the assay is human Retinoid X Receptor beta (RXRb), RXRB (gene 6257) (UniProt P28702). Kind of assay: ATG_hRXRb_EcoTox2: Attagene TRANS-FACTORIAL EcoTox-2 HepG2 Assay for human Retinoid X Receptor beta (RXRb). As to the method:
ATG_EcoTox2 is a cell-based, multiplexed assay created by modifying the existing Attagene TRANS-FACTORIAL system to include a panel of nuclear receptors from some or all the following species: human (Homo sapiens), african clawed frog (Xenopus laevis), rainbow trout (Oncorhynchus mykiss), japanese medaka (Oryzias latipes), and zebrafish (Danio rerio). The ECOTOX2-FACTORIAL format uses HepG2, a human liver cell line, with measurements taken at 24 hours after chemical dosing in a 24-well plate. ATG_hRXRb_EcoTox2 is one of 29 assay components calculated in the ATG_EcoTox2 assay. It is designed to make measurements of mRNA induction, a form of inducible reporter, as detected with fluorescence intensity signals by Reverse transcription polymerase chain reaction (RT-PCR) and Capillary electrophoresis technology.The assay endpoint ATG_hRXRb_EcoTox2 was analyzed in the positive analysis fitting direction relative to DMSO as the negative control and baseline of activity. Using a type of inducible reporter, measures of mRNA for gain-of-signal activity can be used to understand the reporter gene at the transcription factor-level as they relate to the gene RXRb. Furthermore, this assay endpoint can be referred to as a primary readout, because this assay has produced multiple assay endpoints where this one serves a reporter gene function. To generalize the intended target to other relatable targets, this assay endpoint is annotated to the nuclear receptor intended target family, where the subfamily is non-steroidal.
Human liver HepG2 cells are transiently transfected with multiple reporter transcription units (MRTUs) in 6-well plates using FuGene 6 reagent (Roche; 3 ml FuGene/1 mg DNA). The MRTU constructs are regulated by a cis-regulating element (promoter). Each RTU expresses a GAL4-UAS that regulates the transcription of a nearby target reporter gene sequence. A major difference between the CIS and TRANS system is that in CIS activities of endogenous TFs are measured, whereas the TRANS assay evaluates changes in activities of exogenous, chimeric NR-Gal4 proteins. […] At the end of 24 hour incubation, total RNA was isolated using TriZol reagent (Invitrogen). The isolated RNA is then reverse-transcribed using oligo(dT) primer and Mo-MLV reverse transcriptase (Invitrogen) with DNAse I (Ambion) treatment for 30 min. The one-tenth of the produced cDNA was amplified by PCR using Taq DNA polymerase (Invitrogen) and two reporter sequence-specific primers. The PCR products were fluorescently labeled by primer extension with 6-arboxyfluorescein (6-FAM) 5'-labeled reporter sequence-specific primer (2 min at 95 C, 20 s at 68 C and 10 min at 72 C) and these products were digested with 5U of HpaI (New England Biolabs) for 2h at 37 C. The fragments were purified using Qiaquick PCR columns (Qiagen), analyzed on an ABI 3130xL genetic analyzer (Applied Biosystems) with peak positions identified by using a set of X-rhodamine (ROX)-labeled MapMarker1000 molecular weight standards (BioVentures). The raw capillary electrophoresis data was processed using Attagraph software (Attagene).
With `CC(C)(Oc1ccc(C2CC2(Cl)Cl)cc1)C(=O)O` (centres undefined), the result was inactive. As to `CN(CCOc1ccc(CC2SC(=O)NC2=O)cc1)c1ccccn1` (centres undefined), the AC50 was 13 µM (active).

Consider `C[C@@H]1C[C@H]2[C@@H]3CCC4=CC(=O)C=C[C@]4(C)[C@@]3(F)[C@@H](O)C[C@]2(C)[C@@]1(O)C(=O)COP(=O)(O)O`, for which the outcome was inactive. For `CC(C)(Oc1ccc(CCNC(=O)c2ccc(Cl)cc2)cc1)C(=O)O`, the compound was classed as inactive. For `Cc1ccc(C)c(OCCCC(C)(C)C(=O)O)c1`, the AC50 was 18.6 µM (active). Consider `CC(C)OC(=O)C(C)(C)Oc1ccc(C(=O)c2ccc(Cl)cc2)cc1`, for which the result was inactive. Turning to `CC(c1cc2ccccc2s1)N(O)C(N)=O` (centres undefined), the outcome was inactive. On to `C[C@]12C=CC(=O)C=C1CC[C@@H]1[C@@H]2C(=O)C[C@@]2(C)[C@H]1CC[C@]2(O)C(=O)CO`, for which the outcome was inactive. As to `CC(C)(Oc1ccc(Cl)cc1)C(=O)O`, the result was inactive.

What is called AC50 is the concentration giving half of the maximal activity seen.

Source of the values: PubChem BioAssay AID2284354 (EPA ToxCast).
